Results taken from the supplement of paper PMC9334596.
In all, about 5,300 compounds were measured (“PER2::LUC luminescence relative to vehicle control”: median about 0.96, highest 2% from about 1.3 on). The list comes from a sample in which the highest values are over-represented; it also holds similar structures and randomly drawn compounds.

Tested on: mPer2Luc MEF
Experiment: PER2::LUC luminescence relative to vehicle control (fold of vehicle); higher = higher PER2::LUC reporter signal
Settings: 10 µM
Method in brief: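 The reported values are PER2::LUC luminescence as fold of vehicle control in mouse embryonic fibroblasts carrying the mPer2Luc reporter. Cells were seeded at ~3000 per well in 384-well plates in DMEM with 10% FBS at 37 °C and 5% CO2, and compounds were added at 10 μM 48 h later. ONE-Glo luminescence was read 24 h and 30 h after treatment.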

## CC1=C[C@]23C(=O)[C@@H](C=C(CO)[C@@H](O)[C@]2(O)[C@H]1O)[C@H]1[C@@H](C[C@H]3C)C1(C)C
Time after treatment 24 h
  PER2::LUC luminescence: 0.981
Time after treatment 30 h
  PER2::LUC luminescence: 0.957

## CC1(C)C(=O)N(c2ccc(C#N)c(C(F)(F)F)c2)C(=S)N1c1ccc(C(N)=O)c(F)c1
Time after treatment 24 h
  PER2::LUC luminescence: 1.06
Time after treatment 30 h
  PER2::LUC luminescence: 1.11

## CC(=O)OC12CC(C)C3(O)C4C=C(C)C(=O)[C@@]4(O)CC(CO)=C[C@H]3C1C2(C)C (some centres not stated)
Time after treatment 24 h
  PER2::LUC luminescence: 1.15
Time after treatment 30 h
  PER2::LUC luminescence: 0.967

## Cc1o[nH]c(=O)c1CC(N)C(=O)O (racemic)
Time after treatment 24 h
  PER2::LUC luminescence: 0.875
Time after treatment 30 h
  PER2::LUC luminescence: 0.984

## NCCc1ccccc1
Time after treatment 24 h
  PER2::LUC luminescence: 1.03
Time after treatment 30 h
  PER2::LUC luminescence: 1.04

## NNC(N)=O
Time after treatment 24 h
  PER2::LUC luminescence: 1.09
Time after treatment 30 h
  PER2::LUC luminescence: 0.875

## CCCN1C[C@H](C)N([C@H](c2ccc(C(=O)N(CC)CC)cc2)c2cccc(OC)c2)C[C@H]1C
Time after treatment 24 h
  PER2::LUC luminescence: 0.894
Time after treatment 30 h
  PER2::LUC luminescence: 0.899

## Cn1cnc(CCN)c1
Time after treatment 24 h
  PER2::LUC luminescence: 0.826
Time after treatment 30 h
  PER2::LUC luminescence: 0.66

## O=C(O)CF
Time after treatment 24 h
  PER2::LUC luminescence: 1.08
Time after treatment 30 h
  PER2::LUC luminescence: 1.08

## CN(C(=O)Cc1ccc(Cl)c(Cl)c1)[C@H](CN1CCCC1)c1cccc(N=C=S)c1
Time after treatment 24 h
  PER2::LUC luminescence: 0.676
Time after treatment 30 h
  PER2::LUC luminescence: 0.687

## NC(=O)CI
Time after treatment 24 h
  PER2::LUC luminescence: 1.59
Time after treatment 30 h
  PER2::LUC luminescence: 1.31

## C[C@@H]1OC(=O)[C@H]2C[C@H]3CCCC[C@@H]3[C@@H](/C=C/[C@H]3CCC[C@H](C)N3C)[C@@H]12
Time after treatment 24 h
  PER2::LUC luminescence: 0.807
Time after treatment 30 h
  PER2::LUC luminescence: 0.884

## COC1=CC(=O)O[C@@H](CCc2ccc3c(c2)OCO3)C1
Time after treatment 24 h
  PER2::LUC luminescence: 0.859
Time after treatment 30 h
  PER2::LUC luminescence: 0.763

## CCN(CC)C(=O)NC1CC2c3cccc4[nH]cc(c34)CC2N(C)C1 (configuration not stated)
Time after treatment 24 h
  PER2::LUC luminescence: 0.846
Time after treatment 30 h
  PER2::LUC luminescence: 0.986

## CC(C)CC(NC(=O)C(Cc1ccccc1)NC(=O)CNC(=O)C(C)NC(=O)C(N)Cc1ccc(O)cc1)C(=O)O (configuration not stated)
Time after treatment 24 h
  PER2::LUC luminescence: 1.03
Time after treatment 30 h
  PER2::LUC luminescence: 0.904

## COC1=CC(=O)O[C@@H](/C=C/c2ccc3c(c2)OCO3)C1
Time after treatment 24 h
  PER2::LUC luminescence: 0.149
Time after treatment 30 h
  PER2::LUC luminescence: 0.152

## N=C(N)NCCCCCCCCCCNC(=N)N
Time after treatment 24 h
  PER2::LUC luminescence: 0.972
Time after treatment 30 h
  PER2::LUC luminescence: 0.965

## COC(N)=O
Time after treatment 24 h
  PER2::LUC luminescence: 1.07
Time after treatment 30 h
  PER2::LUC luminescence: 1.01

## NCCc1ccccn1
Time after treatment 24 h
  PER2::LUC luminescence: 0.99
Time after treatment 30 h
  PER2::LUC luminescence: 1.45

## COC1=CC(=O)O[C@@H](/C=C/c2ccccc2)C1
Time after treatment 24 h
  PER2::LUC luminescence: 1.28
Time after treatment 30 h
  PER2::LUC luminescence: 1.35

## C=CCN1CC[C@@]2(C)c3cc(O)ccc3C[C@@H]1C2C (single isomer, unassigned; (+))
Time after treatment 24 h
  PER2::LUC luminescence: 0.969
Time after treatment 30 h
  PER2::LUC luminescence: 0.939
